# The sample as a whole holds a higher share of hits than the screen did.
# PRC2 inh = EZH2/PRC2 methyltransferase inhibitors, primary screen, biochemical, DELFIA time-resolved fluorescence, single point. PRC2 H3K27 methylation, DELFIA TRF, 1 h. inhibition, % at 12.5 µM. actives 0.35% (n = 57,000). AID 651548, 2012. Histone-lysine N-methyltransferase EZH2 (Homo sapiens), Q15910;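 active means mean inhibition of replicates at least 50% and every single replicate also reaching 50%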;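 further: dimethyl H3K27 on biotinylated H3 21-44 peptide detected by antibody; plate controls were median neutral control wells for no effect and median positive control wells for full effect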
# The depositor's hits bear a star.
SMILES,PRC2 inh
COc1cc2cc(c1Cl)N(C)C(=O)CC(OC(=O)C(C)C)C1(C)OC1C(C)C1CC(O)(NC(=O)O1)C(OC)/C=C/C=C(/C)C2 (stereo not given),6
O=c1ccc2cc(OC3O[C@H](CO)[C@@H](O)[C@H](O)[C@H]3O)c(O)cc2o1 (stereo not given in full),18
CN1Cc2c(ccc3c2OCO3)[C@@H]2[C@H]1c1cc3c(cc1C[C@@H]2O)OCO3,-11
CCCCC/C=C\C/C=C\C/C=C\C/C=C\CCCC(=O)NCC(=O)O,3
CCCC(C)n1[nH]c(=O)c2c1NC(=O)CSC2c1cccc([N+](=O)[O-])c1 (stereo not given),-5
Cc1ccnc(NC(c2ccccc2[N+](=O)[O-])c2ccc3ccc(C)nc3c2O)c1 (stereo not given),-15
Fc1ccc(Sc2c(F)c(F)nc(N3CCNCC3)c2F)cc1,-10
N#CC(O[C@@H]1O[C@H](CO)[C@@H](O)[C@H](O)[C@H]1O)c1ccccc1 (stereo not given in full),97*
CCNC(=S)N1CCN(CC(=O)Nc2ccc(Cl)cc2C(=O)c2ccccc2)CC1,-1
CC(CCc1ccc(O)cc1)O[C@@H]1O[C@H](CO[C@H]2OC[C@](O)(CO)[C@H]2O)[C@@H](O)[C@H](O)[C@H]1O (stereo not given in full),94*
CCCCC/C=C/C/C=C/C/C=C/C/C=C/CCCC(=O)NCCCC(=O)O,81*
CC(C)=CCCN1CCC(NC(=O)[C@](O)(c2ccccc2)C2CCCC2)CC1,-1
O=C(Cn1cc(C(=O)c2ccccc2)c2ccccc21)NCC1CCCO1 (stereo not given),-6
C=CC1CN2CCC1CC2C(OC(=O)c1ccco1)c1ccnc2ccccc12 (stereo not given),-7
CCCCC/C=C\C/C=C\C/C=C\C/C=C\CCCC(=O)NCCO,16
